Laboratory results from PubChem BioAssay (Tox21).
Several values for one entry are separate records, joined by “and”; a condition that tells them apart may be missing. Identical values can stand only once. Results filed as inconclusive are left out. Where a call stands in place of a potency, no number is given. More than one record can exist for a structure, and the calls need not agree. Activity calls are given as the source filed them. Calls come from the whole dose curve; as a rule, active = well fitted activation curve with a large enough effect in the repeat runs; inconclusive = weak or mixed curves; inactive = no such curve, though single readings can be large or run the other way.

Experiment: qHTS assay for small molecules that induce genotoxicity in human embryonic kidney cells expressing luciferase-tagged ATAD5 (AID 651632); note: nearly all actives have a fitted effect of over 15% in size
Conditions: HEK293T ATAD5-luciferase induction, 16 h; series mostly up to 83.3 µM; activation: at the top concentration
Excerpt: U.S. Tox21 Program National Center for Advancing Translational Sciences [NCATS] NIH Chemical Genomics Center [NCGC] U.S. Environmental Protection Agency [EPA] National Institutes of Environmental Health Sciences [NIEHS] National Toxicology Program [NTP] U.S. Food and Drug Administration [FDA] Tox21 Assay Overview: As cancer cells divide rapidly and during every cell division they need to duplicate their genome by DNA replication. The failure to do so results in the cancer cell death. Based on this concept, many chemotherapeutic agents were developed but have limitations such as low efficacy and severe side effects etc. A new cell based assay was developed to find the compounds that effectively block DNA replication either by directly damaging DNA or by inhibiting other cellular mechanisms. Enhanced Level of Genome Instability Gene 1 (ELG1; human ATAD5) protein levels increase in response to various types of DNA damage. Using a luciferase reporter-gene tagged with ATAD5, a cell-based assay [developed by Kyungjae Myung, NHGRI, NIH] was used to measure the induction of ATAD5 in human embryonic kidney cells (HEK293T). So, increase in luciferase activity can be used to identify the compounds that cause genetic stress.
Tox21 Assay Protocol Summary: For genotoxicity screening, 2,000 cells in 5 uL/well were dispensed into white, solid-bottom 1536-well plates using a Multidrop Combi (Thermo Scientific) dispenser. Following transfer of 23 nL compound or DMSO vehicle by a pin tool, the plates were incubated 16 hr at 37C and 5% CO2. 5 ul Amplite (AAT Bioquest, Inc.) was then added to each plate and following 30 min incubation at room temperature, luciferase activity was quantified on a ViewLux CCD-based plate reader.
Potency is the fitted concentration of half-maximal effect.

For `NC(N)=Nc1nc(CSCC/C(N)=N/S(N)(=O)=O)cs1`, which Potency is on record?
The Potency was “inactive”.

For `CN(C)c1ccc(C(=C2C=CC(=[N+](C)C)C=C2)c2ccccc2)cc1`, which “activation” value is on record?
Its value is 5.48% (inactive).

Which Potency does the source give for `CC(=O)N[C@@H](CS)C(=O)O` here?
The Potency was “inactive”.

Which “activation” value does the source give for `CC1=C(C=O)C(C)(C)CC=C1` here?
The value was 1.82% [at 95.3 µM] (inactive).

With `CC(C)(C)c1cc(C(C)(C)C)c(O)c(C(C)(C)C)c1` as the compound, how does the Potency read?
The Potency was “inactive”.

For `OCC(CO)N[C@H]1C[C@](O)(CO)[C@@H](O)[C@H](O)[C@H]1O`, which “activation” value is on record?
Its value is 0.751% (inactive).

For `CCn1cc(C(=O)O)c(=O)c2cc(F)c(N3CCNC(C)C3)c(F)c21` (stereo not given), which Potency is on record?
The Potency was “inactive”.

For `O=C(Oc1ccccc1)c1ccccc1O`, which Potency is on record?
The Potency was “inactive”.

Which “activation” value does the source give for `c1ccc2c(c1)-c1cccc3c1c-2cc1ccccc13` here?
The value was 0.463% (inactive).

Which Potency does the source give for `O=C(Cl)c1cccc(C(=O)Cl)c1` here?
The Potency was “inactive”.

Which Potency does the source give for `CCn1c2ccccc2c2cc(N)ccc21` here?
The Potency was “inactive”.

With `c1cnc2cc3c(cc2n1)C1CNCC3C1` as the compound, how does the “activation” value read?
Its value is 3.03% [at 95.3 µM] (inactive).

Which Potency does the source give for `O=c1n(CC2CO2)c(=O)n(CC2CO2)c(=O)n1CC1CO1` (stereo not given) here?
Its Potency is 23.7 µM (active) and 24.2 µM (active) and 54.5 µM (active).

With `Nc1nc(=S)c2[nH]cnc2[nH]1` as the compound, how does the Potency read?
Its Potency is “inactive”.

For `OCCN1CCNCC1`, which Potency is on record?
Its Potency is “inactive”.

For `CCCC(=O)c1ccccc1`, which “activation” value is on record?
Its value is -2.08% (inactive).

For `C/C=C/c1ccc(OCC)c(O)c1`, which “activation” value is on record?
The value was 2.75% (inactive).

For `CC(C)CCOCc1ccccc1`, which “activation” value is on record?
Its value is 0.621% (inactive).

With `O=C(O)CP(=O)(O)O` as the compound, how does the “activation” value read?
Its value is -1.47% (inactive).

With `c1ccc2n[nH]nc2c1` as the compound, how does the Potency read?
Its Potency is “inactive”.

With `CCN(CC)c1ccc2c(C)cc(=O)oc2c1` as the compound, how does the Potency read?
Its Potency is “inactive”.

Which “activation” value does the source give for `CC(=O)CC(C)=O` here?
Its value is 1.6% [at 95.3 µM] (inactive).

For `NC12CC3CC(CC(C3)C1)C2`, which “activation” value is on record?
Its value is -5.05% (inactive).

With `COC(c1ccccc1)(c1ccccc1)[C@H](Oc1nc(C)cc(C)n1)C(=O)O` as the compound, how does the “activation” value read?
Its value is -0.557% (inactive).

Which Potency does the source give for `O=S(=O)(O)c1ccc2nc(-c3ccccc3)[nH]c2c1` here?
Its Potency is “inactive”.

Which Potency does the source give for `CCCCCC(=O)O[C@]1(C(C)=O)CC[C@H]2[C@@H]3CCC4=CC(=O)CC[C@]4(C)[C@H]3CC[C@@]21C` here?
The Potency was “inactive”.

For `CCC(CO)(CO)COCC(CC)(CO)CO`, which “activation” value is on record?
Its value is -2.05% (inactive).

Which Potency does the source give for `Oc1ccc(Cl)cc1Cc1cc(Cl)ccc1O` here?
Its Potency is “inactive”.

With `Cc1cc(Cc2cc(C)cc(C(C)(C)C)c2O)c(O)c(C(C)(C)C)c1` as the compound, how does the Potency read?
Its Potency is “inactive”.

With `COC(=O)c1cccc(C(=O)OC)c1` as the compound, how does the Potency read?
Its Potency is “inactive”.

Which Potency does the source give for `Cc1cc(C2(c3cc(C)c(O)cc3C)OS(=O)(=O)c3ccccc32)c(C)cc1O` here?
The Potency was “inactive”.

For `CC(=O)C1=C(C)[C@@H]2C[C@@]3(C1)[C@H](C)CC[C@H]3C2(C)C`, which Potency is on record?
The Potency was “inactive”.

Which “activation” value does the source give for `COc1ccc(Cc2cnc(N)nc2N)cc1OC` here?
The value was 4.97% (inactive).

Which “activation” value does the source give for `CCN1CCCC1CNC(=O)c1cc(S(=O)(=O)CC)c(N)cc1OC` (stereo not given) here?
The value was 2.34% (inactive).

Which Potency does the source give for `CCC(=O)/C=C/C1C(C)=CCCC1(C)C` (stereo not given) here?
The Potency was “inactive”.

With `BrC1CCC(Br)C(Br)CCC(Br)C(Br)CCC1Br` (stereo not given) as the compound, how does the Potency read?
The Potency was “inactive”.

Which Potency does the source give for `CC(=O)Nc1ccc(C(=O)CCl)cc1` here?
The Potency was “inactive and 24.3 µM (active)”.

Which Potency does the source give for `CC[C@H]1CN2CCc3cc(OC)c(OC)cc3[C@@H]2C[C@@H]1C[C@H]1NCCc2cc(OC)c(OC)cc21` here?
The Potency was “inactive”.

With `CCCCCCCCCCCCCC[P+](CCCC)(CCCC)CCCC` as the compound, how does the Potency read?
The Potency was “inactive”.

For `NNCCc1ccccc1`, which “activation” value is on record?
The value was 1.42% (inactive).
